Assay [1] is described as follows: NCI Yeast Anticancer Drug Screen. Data for the rad50 strain (AID 155).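 Further: 0% = growth of vehicle-only cultures of the same strain.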 The settings on record: S. cerevisiae rad50 strain growth inhibition, active compounds read high. The method, boiled down:
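A DNA repair-deficient yeast mutant serves as the test organism; compound-induced growth inhibition is calculated against vehicle-treated cells.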

A short description of assay [2]: NCI Yeast Anticancer Drug Screen. Data for the mec2-1 strain (AID 157). To be noted: S. cerevisiae mec2-1 strain, active compounds read high. The method, boiled down:
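Growth inhibition is read against vehicle-treated controls after compound exposure of the mec2-1 yeast strain, which is defective in DNA damage repair or cell cycle control.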

A short description of assay [3]: NCI Yeast Anticancer Drug Screen. Data for the sgs1 mgt1 strain (AID 161).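 Further: 0% = growth of cultures given vehicle only.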 The settings on record: S. cerevisiae sgs1 mgt1 strain, active compounds read high. The method, boiled down: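 Percent growth inhibition was derived by comparing compound-exposed mutant yeast with vehicle-exposed cultures. The strain carries alterations in DNA damage repair.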
Assay [4] can be described thus: NCI Yeast Anticancer Drug Screen. Data for the cln2 rad14 strain (AID 165).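 Further: 0% = growth equal to vehicle treated cultures.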 The settings on record: S. cerevisiae cln2 rad14 strain, active compounds read high. A digest of the protocol: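 Growth inhibition, relative to vehicle-treated controls, is the read-out. The test organism is a yeast strain with defined genetic alterations, cln2 rad14.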
Assay [5] can be described thus: NCI Yeast Anticancer Drug Screen. Data for the bub3 strain (AID 167). The settings on record: S. cerevisiae bub3 mutant strain, active compounds read high. The method, boiled down:
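Inhibition values come from growth of compound-treated mutant yeast normalised to vehicle-treated controls.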

Assay [6] in a line: NCI Yeast Anticancer Drug Screen. Data for the mlh1 rad18 strain (AID 175). To be noted: S. cerevisiae mlh1 rad18 strain growth inhibition, active compounds read high. A digest of the protocol: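 Cells of a genetically altered yeast strain, deficient in DNA damage repair, were treated with compound. Their growth was then compared with that of vehicle-treated cultures to give inhibition.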

Setting [7] is: at 5.0 µM (retest, dose inferred, filed as 0.5).
[8] abbreviates: at 50.0 µM (retest, dose inferred, filed as 5.0).

This is part of a sample that, as a whole, favours compounds with a hit. Of some 79,000 tested, about 15% had one in any assay. Unmarked numbers belong to inactive results. Active and inactive are the calls of the source. No stated cut-off is given here; in the data, active means growth inhibition above about 70%; inactive means the rest.

Consider `CC/C(=N\NC(=S)SC)c1ccccn1`, for which the growth inhibition in assay [1] (setting [7]) is 24%; in assay [1] (setting [8]), 96% (active); in assay [1] (at 50.0 µM), -13.7%; in assay [2] (setting [7]), 16%; in assay [2] (setting [8]) it was 96% (active); in assay [2] (at 50.0 µM), -5.4%. Moreover, the growth inhibition was 24% in assay [3] (setting [7]); 96% (active) in assay [3] (setting [8]); 88.9% (active) in assay [3] (at 50.0 µM); 24% in assay [4] (setting [7]); 97% (active) in assay [4] (setting [8]); 88.7% (active) in assay [4] (at 50.0 µM). The growth inhibition in assay [5] (setting [7]) is 18%; in assay [5] (setting [8]), 96% (active); in assay [5] (at 50.0 µM) it was 86.2% (active); in assay [6] (setting [7]), 25%; in assay [6] (setting [8]), 96% (active); in assay [6] (at 50.0 µM), 87% (active).
Consider `S=C(Nc1cc(Cl)cc(Cl)c1)SCc1ccccc1`, for which the growth inhibition is 33% in assay [1] (setting [7]); 78% (active) in assay [1] (setting [8]); 99.1% (active) in assay [1] (at 50.0 µM); 25% in assay [2] (setting [7]); 54% in assay [2] (setting [8]); 99.5% (active) in assay [2] (at 50.0 µM). Also, the growth inhibition in assay [3] (setting [7]) is 30%; in assay [3] (setting [8]), 74% (active); in assay [3] (at 50.0 µM) it was 99.2% (active); in assay [4] (setting [7]), -9%; in assay [4] (setting [8]), 48%; in assay [4] (at 50.0 µM) it was 98.7% (active). In addition, the growth inhibition in assay [5] (setting [7]) is 4%; in assay [5] (setting [8]), 68%; in assay [5] (at 50.0 µM), 99.2% (active); in assay [6] (setting [7]) it was 31%; in assay [6] (setting [8]), 82% (active); in assay [6] (at 50.0 µM), 99.3% (active).
`Cc1cc2c(=O)[nH]c(N)nc2nc1C`: the growth inhibition in assay [1] (setting [7]) is -7%; in assay [1] (setting [8]) it was 11%; in assay [1] (at 50.0 µM) it was -9.45%; in assay [2] (setting [7]), 1%; in assay [2] (setting [8]) it was -15%; in assay [2] (at 50.0 µM), -17.5%. The growth inhibition in assay [3] (setting [7]) was -13%; in assay [3] (setting [8]) it was -13%; in assay [3] (at 50.0 µM), -25%; in assay [4] (setting [7]), -2%; in assay [4] (setting [8]), -5%; in assay [4] (at 50.0 µM), 15.1%. Also, the growth inhibition is -5% in assay [5] (setting [7]); 3% in assay [5] (setting [8]); -8.85% in assay [5] (at 50.0 µM); -21% in assay [6] (setting [7]); -2% in assay [6] (setting [8]); -21.5% in assay [6] (at 50.0 µM).
As for `CN(C)CC/C(=N\Nc1ccc(Cl)c(Cl)c1)c1ccccc1`, the growth inhibition in assay [1] (setting [7]) was 88% (active); in assay [1] (setting [8]), 99% (active); in assay [1] (at 50.0 µM), 99.5% (active); in assay [2] (setting [7]), 69%; in assay [2] (setting [8]), 100% (active); in assay [2] (at 50.0 µM), 97.9% (active). In addition, the growth inhibition in assay [3] (setting [7]) is 98% (active); in assay [3] (setting [8]), 100% (active); in assay [3] (at 50.0 µM), 99.6% (active); in assay [4] (setting [7]), 34%; in assay [4] (setting [8]), 99% (active); in assay [4] (at 50.0 µM), 99.5% (active). Moreover, the growth inhibition is 82% (active) in assay [5] (setting [7]); 100% (active) in assay [5] (setting [8]); 99.6% (active) in assay [5] (at 50.0 µM); 95% (active) in assay [6] (setting [7]); 99% (active) in assay [6] (setting [8]); 99.2% (active) in assay [6] (at 50.0 µM).
`CCC[CH2][Sn]([S][Sn]([CH2]CCC)([c]1ccccc1)[c]1ccccc1)([c]1ccccc1)[c]1ccccc1`: the growth inhibition in assay [1] (setting [7]) is 97% (active); in assay [1] (setting [8]), 94% (active); in assay [1] (at 50.0 µM), 99.3% (active); in assay [2] (setting [7]), 93% (active); in assay [2] (setting [8]), 95% (active); in assay [2] (at 50.0 µM), 99.5% (active). Further, the growth inhibition was 99% (active) in assay [3] (setting [7]); 93% (active) in assay [3] (setting [8]); 99.5% (active) in assay [3] (at 50.0 µM); 97% (active) in assay [4] (setting [7]); 83% (active) in assay [4] (setting [8]); 98% (active) in assay [4] (at 50.0 µM). Also, the growth inhibition was 98% (active) in assay [5] (setting [7]); 87% (active) in assay [5] (setting [8]); 98.8% (active) in assay [5] (at 50.0 µM); 98% (active) in assay [6] (setting [7]); 91% (active) in assay [6] (setting [8]); 99.3% (active) in assay [6] (at 50.0 µM).
As to `O=C(O)CCCc1ccc2ccccc2c1`, the growth inhibition was -5% in assay [1] (setting [7]); 0% in assay [1] (setting [8]); 17.4% in assay [1] (at 50.0 µM); 11% in assay [2] (setting [7]); -1% in assay [2] (setting [8]); -27.1% in assay [2] (at 50.0 µM). In addition, the growth inhibition in assay [3] (setting [7]) is 10%; in assay [3] (setting [8]), 6%; in assay [3] (at 50.0 µM), 11.9%; in assay [4] (setting [7]), 14%; in assay [4] (setting [8]), -71%; in assay [4] (at 50.0 µM), 40%. Also, the growth inhibition in assay [5] (setting [7]) is 13%; in assay [5] (setting [8]), 0%; in assay [5] (at 50.0 µM) it was 5.65%; in assay [6] (setting [7]), -1%; in assay [6] (setting [8]), 9%; in assay [6] (at 50.0 µM), 12%.
On to `Cc1cc(O)ccc1N=Nc1ccccc1`, for which the growth inhibition in assay [1] (setting [7]) is 10%; in assay [1] (setting [8]), 99% (active); in assay [1] (at 50.0 µM), 99.7% (active); in assay [2] (setting [7]), -1%; in assay [2] (setting [8]) it was 99% (active); in assay [2] (at 50.0 µM), 99.8% (active). Also, the growth inhibition in assay [3] (setting [7]) is -1%; in assay [3] (setting [8]), 99% (active); in assay [3] (at 50.0 µM), 99.7% (active); in assay [4] (setting [7]) it was -8%; in assay [4] (setting [8]) it was 99% (active); in assay [4] (at 50.0 µM), 99.4% (active). The growth inhibition in assay [5] (setting [7]) is 14%; in assay [5] (setting [8]) it was 99% (active); in assay [5] (at 50.0 µM) it was 99.5% (active); in assay [6] (setting [7]), 1%; in assay [6] (setting [8]), 99% (active); in assay [6] (at 50.0 µM), 99.7% (active).
In the case of `CO/N=C/c1cc(NC(=S)c2ccoc2C)ccc1Cl`, the growth inhibition in assay [1] (setting [7]) is 4%; in assay [1] (setting [8]), 0%; in assay [1] (at 50.0 µM) it was 93.2% (active); in assay [2] (setting [7]), -16%; in assay [2] (setting [8]), -17%; in assay [2] (at 50.0 µM), 94.2% (active). The growth inhibition was 20% in assay [3] (setting [7]); 6% in assay [3] (setting [8]); 93.7% (active) in assay [3] (at 50.0 µM); -26% in assay [4] (setting [7]); 10% in assay [4] (setting [8]); 92.2% (active) in assay [4] (at 50.0 µM). Besides, the growth inhibition in assay [5] (setting [7]) is 9%; in assay [5] (setting [8]), 34%; in assay [5] (at 50.0 µM), 92.2% (active); in assay [6] (setting [7]) it was -23%; in assay [6] (setting [8]), -14%; in assay [6] (at 50.0 µM) it was 91.2% (active).
On to `CC(CN1CCOCC1)(CN1CCOCC1)[N+](=O)[O-]`, for which the growth inhibition was 10% in assay [1] (setting [7]); 99% (active) in assay [1] (setting [8]); 99.6% (active) in assay [1] (at 50.0 µM); 8% in assay [2] (setting [7]); 100% (active) in assay [2] (setting [8]); 99.8% (active) in assay [2] (at 50.0 µM). For the same molecule, the growth inhibition in assay [3] (setting [7]) was 4%; in assay [3] (setting [8]), 100% (active); in assay [3] (at 50.0 µM), 99.7% (active); in assay [4] (setting [7]), 3%; in assay [4] (setting [8]) it was 99% (active); in assay [4] (at 50.0 µM), 99.3% (active). Moreover, the growth inhibition was 14% in assay [5] (setting [7]); 99% (active) in assay [5] (setting [8]); 99.8% (active) in assay [5] (at 50.0 µM); 13% in assay [6] (setting [7]); 99% (active) in assay [6] (setting [8]); 99.5% (active) in assay [6] (at 50.0 µM).
As for `O=C(Nc1cccc(Cl)c1)OCCN(CCOC(=O)Nc1cccc(Cl)c1)C(=O)Nc1cccc(Cl)c1`, the growth inhibition in assay [1] (setting [7]) was 31%; in assay [1] (setting [8]) it was 76% (active); in assay [1] (at 50.0 µM), 77.8% (active); in assay [2] (setting [7]) it was 27%; in assay [2] (setting [8]), 80% (active); in assay [2] (at 50.0 µM), 51.4%. Further, the growth inhibition in assay [3] (setting [7]) was 36%; in assay [3] (setting [8]), 83% (active); in assay [3] (at 50.0 µM) it was 90.9% (active); in assay [4] (setting [7]) it was 54%; in assay [4] (setting [8]), 77% (active); in assay [4] (at 50.0 µM), 90.4% (active). The growth inhibition in assay [5] (setting [7]) is 53%; in assay [5] (setting [8]) it was 79% (active); in assay [5] (at 50.0 µM), 80.4% (active); in assay [6] (setting [7]) it was 62%; in assay [6] (setting [8]) it was 81% (active); in assay [6] (at 50.0 µM) it was 83.2% (active).

Values taken from PubChem BioAssay (NCI).
